CHT PAM – human CHT allosteric activation | Q9GZV3 | CHT-expressing cells, membrane potential dye, choline EC20; active compounds read high; LV-AA mutant CHT in HEK293 cells | B-score at 10 µM | 310,000 tested, 0.49% active;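 active = initial fluorescence not abnormally high and integrated response B-score, plate-corrected, over 3 SD above library mean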
TMEM16A inh – inhibitors of mouse TMEM16A calcium-activated chloride channel | Q8BHY3 | HEK293 TMEM16A/YFP iodide influx fluorescence, ionomycin | normalized B-score (activity score, 25-100; higher = stronger inhibition) at 10 µM | 310,000 tested, 1.2% active;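 active = ratio plate-corrected score three or more library SD toward inhibition, starting fluorescence score within five deviations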;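 note: score derived from kinetic fluorescence span divided by baseline fluorescence per well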
TMEM16A act – activates or potentiates the mouse TMEM16A chloride channel. Q8BHY3. HEK293 TMEM16A/YFP-H148Q/I152L, iodide quench fluorescence; active compounds read low. B-score at 10 µM. 340,000 tested, 0.3% active;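 active = fluorescence-ratio B-score plate-corrected deviation score at least 3 library SD below zero, with starting fluorescence score within 5 deviations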;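 note: channel opened by trigger with iodide after compound preincubation; score built on the fluorescence ratio of max minus min over baseline; more negative score means more quench and so TMEM16A activation or potentiation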
CHT block – inhibitors of human choline transporter CHT; Q9GZV3; CHT-expressing cells, membrane potential dye, choline response; active compounds read low; B-score at 10 µM; 310,000 tested, 0.86% active; AID 488975;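 active = B-score over 3 SD under the library average, and starting fluorescence ratio not unusually high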;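 note: choline stimulus applied at its EC90 after an EC20 pre-addition; B-score computed on integrated fluorescence ratio after choline addition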
TMEM16A reconf – re-confirmation of mouse TMEM16A chloride channel inhibitors; shares compounds with TMEM16A inh; HEK293 TMEM16A/YFP-H148Q, iodide quench fluorescence; ionomycin added to raise cell calcium; inhibition, % at 10 µM; 2,300 tested, 39% active; AID 652189;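 active = mean duplicate percent inhibition, scaled so buffer wells are 0 and the reference blocker 100, over three buffer SD above buffer mean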
HEK293 Ca mobil – calcium mobilization counter-screen hit for TMEM16A inhibitor series | AID 652231 | TMEM16A/YFP HEK293, Fluo4 calcium mobilization | calcium response (% of ionomycin), % at 10 µM | 2,300 tested, 2% active | shares compounds with TMEM16A inh;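 active = duplicate-averaged calcium signal over 20% of the ionomycin maximum, relative to buffer baseline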;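 note: each well's signal is peak minus trough fluorescence divided by its pre-addition baseline; 0% = buffer wells and 100% = ionomycin wells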
Parental YFP cnt – acts in parental YFP-HEK293 cells lacking TMEM16A, counter-screen; shares compounds with TMEM16A inh; iodide YFP quench, ionomycin; YFP ratio F(max-min)/F0 at 10 µM; 2,300 tested, under 10 active;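 active = yellow fluorescent protein signal ratio exceeding the buffer control mean by over 5 SD of those controls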;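 note: ratio is mean of duplicate wells from kinetic YFP trace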
ClC-1 inh – blocks the rat ClC-1 voltage-dependent chloride channel; shares compounds with TMEM16A inh; AID 652236; CHO ClC-1-YFP, iodide influx fluorescence quench; iodide control reads 0, buffer control 100; 2,300 tested, under 10 active; ratio percent, % at 10 µM;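 active = duplicate-mean ratio percent above the mean of iodide-only control wells, which defines zero, plus 5 of their SD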;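 note: higher percent means stronger block of ClC-1 iodide influx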
Target sequence (P35524 whole entry, looked up): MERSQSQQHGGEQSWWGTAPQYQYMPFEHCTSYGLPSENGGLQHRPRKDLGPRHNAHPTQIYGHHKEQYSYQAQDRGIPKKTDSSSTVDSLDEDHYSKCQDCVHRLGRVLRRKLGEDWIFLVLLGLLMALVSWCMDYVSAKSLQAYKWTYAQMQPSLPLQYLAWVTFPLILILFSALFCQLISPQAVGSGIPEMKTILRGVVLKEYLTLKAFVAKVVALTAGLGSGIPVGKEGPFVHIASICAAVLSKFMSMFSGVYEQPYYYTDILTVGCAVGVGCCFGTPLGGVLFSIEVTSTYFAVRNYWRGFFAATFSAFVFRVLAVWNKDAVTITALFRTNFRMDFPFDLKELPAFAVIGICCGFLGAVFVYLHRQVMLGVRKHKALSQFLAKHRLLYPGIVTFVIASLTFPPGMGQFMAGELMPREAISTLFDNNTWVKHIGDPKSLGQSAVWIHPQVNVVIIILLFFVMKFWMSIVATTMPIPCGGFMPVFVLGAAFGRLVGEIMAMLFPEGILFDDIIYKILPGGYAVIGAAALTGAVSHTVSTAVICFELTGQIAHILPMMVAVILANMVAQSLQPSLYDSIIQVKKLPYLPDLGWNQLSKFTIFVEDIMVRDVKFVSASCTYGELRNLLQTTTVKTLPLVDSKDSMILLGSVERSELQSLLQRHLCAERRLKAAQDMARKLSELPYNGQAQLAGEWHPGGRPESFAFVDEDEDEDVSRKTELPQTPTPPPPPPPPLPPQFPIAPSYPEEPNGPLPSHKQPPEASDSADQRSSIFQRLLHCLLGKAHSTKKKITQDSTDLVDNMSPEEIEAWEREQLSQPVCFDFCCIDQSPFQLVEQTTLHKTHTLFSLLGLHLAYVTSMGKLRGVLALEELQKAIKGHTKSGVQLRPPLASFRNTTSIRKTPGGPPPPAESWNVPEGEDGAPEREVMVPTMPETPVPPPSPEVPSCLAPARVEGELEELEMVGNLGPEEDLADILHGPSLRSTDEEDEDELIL
Starred values were filed as active, the others as inactive; i = inactive; nt = no result given. An excerpt weighted towards active compounds, which were near 2.4% of everything screened.

SMILES	CHT PAM	TMEM16A inh	TMEM16A act	CHT block	TMEM16A reconf	HEK293 Ca mobil	Parental YFP cnt	ClC-1 inh
Cc1ccc(CNn2cnnc2SCc2ccc(F)cc2)cc1	i	100*	i	i	i	i	-1.3	4
COc1ccc(OC)c(C(=O)c2coc3ccc(O)cc23)c1	i	25*	i	i	i	i	-0.84	-2
CC(Oc1cc(F)ccc1[N+](=O)[O-])C(=O)Nc1ccc(S(=O)(=O)N2CCCC2)cc1 (configuration not stated)	i	i	i	i	nt	nt	nt	nt
CCc1c(C(=O)Nc2ccc(OC)cc2)[nH]c(C)c1C(C)=O	i	25*	i	i	i	i	-0.96	-8
CC(=O)c1cccc(N=c2scc(-c3ccc(S(=O)(=O)N4CCOCC4)cc3)n2CCO)c1	i	25*	i	i	38%*	i	-1	-18
CC(C)(C)OC(=O)NCCc1nnc(SCC(=O)Nc2cccc(Cl)c2)o1	i	i	i	i	nt	nt	nt	nt
O=C(CSCc1c[nH]c(=O)[nH]c1=O)OCC(=O)c1ccc(Br)cc1	i	i	i	i	nt	nt	nt	nt
CCOC(=O)c1c(-c2ccc(-c3ccccc3)cc2)csc1NC(=O)C1C2CCC(O2)C1C(=O)O (configuration not stated)	i	100*	i	i	70%*	i	-1.1	-91
CCOCCCNc1nc2c(C)cccn2c(=O)c1/C=C1\SC(=S)N(CC(C)C)C1=O	i	i	i	i	i	i	-0.086	44
COc1cccc(N/C=C(\C#N)c2ccc(OCCCF)cc2)c1	i	100*	i	i	i	i	-0.87	-1
CCOC(=O)c1cc2c(=O)n3ccccc3nc2n(CCCOC)c1=NC(=O)c1ccncc1	i	i	i	i	nt	nt	nt	nt
Nc1ccc2c(C(F)(F)F)cc(C(F)(F)F)nc2n1	i	i	i	i	nt	nt	nt	nt
N#CC1(Cc2ccccc2Cl)c2ccccc2C=CN1C(=O)c1ccccc1 (configuration not stated)	i	25*	i	i	i	i	-1.2	-9
COc1cccc(C(=O)NC2CCN(C(=O)N3CCCCC3)CC2)c1	i	25*	i	i	i	i	-1	-16
CCOC(=O)c1cc2c(nc1N)CC(C)(CC)OC2 (configuration not stated)	i	i	i	i	i	i	-1.2	-8
C=CCNC(=O)c1oc2ccc(S(=O)(=O)N(CC)CC)cc2c1C	i	25*	i	i	i	i	-1	-6
Cc1c(/C=N/NC(=O)c2ccccc2O)c2ccccn2c1C(=O)c1ccc(F)cc1	i	100*	i	i	34%*	i	-0.92	-14
COc1ccc(NC(=O)c2cnc3sccn3c2=O)cc1	i	100*	i	i	i	i	-1	-7
O=C(CSc1ncc(-c2ccccc2)n1-c1ccccc1)NCc1ccco1	i	25*	i	i	i	i	-0.98	-8
COc1ccc(OC)c(CNC(=O)CCC(=O)N2Cc3ccccc3Oc3ncccc32)c1	i	i	i	i	nt	nt	nt	nt
COc1ccc(/C=N/Nc2nnc(Cc3ccccc3)c(=O)[nH]2)cc1	i	i	i	i	i	i	-0.36	-4
O=C(Nc1ccccc1Cl)c1ccccc1Cl	i	i	i	i	nt	nt	nt	nt
CC1CC2=C(NC(=S)NC2c2ccc(F)cc2)/C(=C/c2ccc(F)cc2)C1 (configuration not stated)	i	i	i	i	nt	nt	nt	nt
Cc1cc(O)c(C(C)C)cc1N=Cc1ccccc1[N+](=O)[O-]	nt	nt	i	nt	nt	nt	nt	nt
CCOC(=O)CN1C2=NCCN2c2ccccc21	i	i	i	i	nt	nt	nt	nt
SMILES	CHT PAM	TMEM16A inh	TMEM16A act	CHT block	TMEM16A reconf	HEK293 Ca mobil	Parental YFP cnt	ClC-1 inh
COc1ccc(C(c2nnnn2CCc2ccccc2)N2CCN(C)CC2)cc1OC (configuration not stated)	nt	nt	i	nt	nt	nt	nt	nt
CSCCC1NC(=O)N(CC(=O)Nc2ccc(N3CCCCC3)cc2)C1=O (configuration not stated)	i	i	i	i	nt	nt	nt	nt
Fc1cc2[nH]cnc2cc1Cl	i	i	i	i	nt	nt	nt	nt
COc1cccc(N2CCN(c3ncnc4c3cnn4-c3ccc(C)cc3C)CC2)c1	i	100*	i	i	32%*	i	-1.1	-6
COc1ccc(CNCC(O)COc2ccc(C(C)(C)c3ccccc3)cc2)cc1 (configuration not stated)	i	25*	i	i	26%*	i	-1.3	-14
O=C(Nc1ccc2c(c1)OCCO2)C1CCC1	i	100*	i	i	i	i	-0.99	4
Cc1ccc(S(=O)(=O)c2nc(-c3ccccc3)oc2SCC(=O)NCC2CCCO2)cc1 (configuration not stated)	i	i	i	i	nt	nt	nt	nt
COc1ccc(C=Nc2ccc3[nH]ncc3c2)c(O)c1	i	i	i	i	nt	nt	nt	nt
COc1ccccc1-c1nc(C#N)c(N2CCc3ccccc3C2)o1	i	100*	i	i	i	i	-1.2	-18
O=C(COc1cccc(NC(=O)c2ccco2)c1)c1ccccc1	i	i	nt	i	nt	nt	nt	nt
O=C(COC(=O)/C=C/c1ccc(C(F)(F)F)cc1)NC1CCCC1	i	i	i	i	nt	nt	nt	nt
CC(=O)c1cc2c(cc1NC(=O)CSc1nc3ccc(C)cc3[nH]1)OCO2	i	i	i	i	nt	nt	nt	nt
CC(OC(=O)c1ccc(NC(=O)CC#N)cc1)C(=O)Nc1nc(-c2ccccc2)cs1 (configuration not stated)	i	100*	i	i	22%*	i	-0.8	-4
CC1CCCN(S(=O)(=O)c2cccc([N+](=O)[O-])c2)C1 (configuration not stated)	i	i	i	i	nt	nt	nt	nt
Cc1cc(C)c(C)c(S(=O)(=O)NCc2ccncc2)c1C	i	25*	i	i	26%*	i	-1	-14
CSc1ncccc1C(=O)N1CCCC(C(=O)c2ccc3ccccc3c2)C1 (configuration not stated)	i	i	i	i	nt	nt	nt	nt
COC(=O)CCC(=O)NNC(=O)c1cccc(Cl)c1	i	i	i	i	nt	nt	nt	nt
CCc1ccc(CN2CCN(C(=O)c3cccc(OC)c3OC)CC2)cc1	i	25*	i	i	i	i	-0.97	1
O=C(NCc1ccc2c(c1)OCO2)c1cccc([N+](=O)[O-])c1	i	i	i	i	nt	nt	nt	nt
Cc1ccc(NS(=O)(=O)c2ccc(-c3cnc(C4CC4)o3)cc2)c(C)c1	i	i	i	i	nt	nt	nt	nt
CC(C)OC(=O)c1c(NS(=O)(=O)c2ccccc2)sc2c1CCCC2	i	100*	i	i	72%*	i	-0.87	-4

Screening results (PubChem)
